Cav32 inh: Cav3.2 calcium influx blockers – cell-based, Fluo-4 calcium fluorescence, FDSS, MLSMR library, primary screen | AID 449739, 2010 | 4% of 100,000 active | Cav3.2-expressing cells; stronger effect = lower value | B-score at 10 µM;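 active = single-dose well whose peak fluorescence ratio is a statistical outlier from its plate by either plate-standardised score or position-corrected B-score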
M1 antagonist: antagonists of rat M1 muscarinic receptor. Muscarinic acetylcholine receptor M1 (Rattus norvegicus), P08482. CHO-M1 cells, Fluo-4 calcium, ACh EC80 antagonist mode; stronger effect = lower value. B-score at 10 µM. 3.4% of 64,000 active. AID 628, 2007;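 active = calcium fluorescence response, raw or row-and-column corrected B-score, differing from the plate sample mean either way at a set confidence level, mostly lower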
HER2 expr 66K: inhibitors of Her2 protein expression, primary screen, SKBR-3 cells, AlphaScreen, 66K library; Receptor tyrosine-protein kinase erbB-2 (Homo sapiens), P04626; SKBR-3 HER2 protein level, 18-24 h; stronger effect = lower value; HER2 level % of control, % at 10 µM; 0.69% of 65,000 active;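 active = HER2 level under 5% of the carrier-only control; inconclusive = no clear call, values can overlap the other calls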;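 note: 100% = DMSO carrier and 0% = 500 nM PU-H71 HSP90 inhibitor; lower value means stronger loss of Her2 protein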
M1 agonist: M1 muscarinic receptor agonists, primary screen, CHO-M1 cells, Fluo-4 calcium, agonist mode. Fluo-4 calcium fluorescence; stronger effect = higher value. 3% of 64,000 active. B-score at 10 µM;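 active = fluorescence rise, raw or as B-score row- and column-corrected plate score, outside the 99.7% band of its plate's samples, either direction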
PLAP act: PLAP enzyme activators, biochemical, luminescence, HTS; purified PLAP enzyme, luminescent substrate read-out; stronger effect = higher value; activation fold at 20 µM; 1.2% of 96,000 active; in the data active = activation fold above about 2
M1 agonist conf: rat M1 muscarinic receptor agonists, confirmation, CHO-M1 cells, Fluo-4 calcium, duplicate retest | fluorescence change (max-min) at 10 µM | 19% of 1,700 active | AID 1488, 2009 | Fluo-4 calcium fluorescence, agonist mode; actives lie on both sides | shares compounds with M1 agonist;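 active = fluorescence change differs from the solvent-only DMSO control mean at a set confidence level in both duplicate runs; inconclusive = differs from solvent-only control mean in just one of two runs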;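 note: an EC20 dose of acetylcholine follows compound addition during the same imaging run; raw fluorescence intensity difference in instrument units with no normalization to controls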
M4 agonist ctr: agonist activity at rat M4 receptor, confirmation, counter-screen for M1 allosteric modulator project, cell-based, agonist mode; AID 1741, 2009; fluorescence change (max-min) at 10 µM; CHO M4/Gqi5 cells, Fluo-4 calcium fluorescence; actives lie on both sides; shares compounds with M1 agonist; 9% of 1,700 active;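 active = fluorescence change differing from the plate's solvent-only control wells at 99.7% confidence in both duplicates, whether higher or lower; inconclusive = differs from solvent controls in only one of two duplicates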
* = called active by the depositor; ? = inconclusive; . = no result given. Rows were chosen to be rich in hits. Some 7.9% of all compounds tested hit in one or more screens of this group.

SMILES	Cav32 inh	M1 antagonist	HER2 expr 66K	M1 agonist	PLAP act	M1 agonist conf	M4 agonist ctr
CCC(=O)N1CCc2cc(S(=O)(=O)N3CCN(c4ccccn4)CC3)ccc21	1.7	-0.65	43	-0.41	1.6	.	.
COc1ccc(S(=O)(=O)Nc2ccccc2C(F)(F)F)cc1	-1.2	-2.6	109	-0.19	1.6	.	.
Cc1nc(N)sc1N=Nc1ccc(F)cc1	0.8	.	.	.	1	.	.
COCc1[nH]nc2c1C(c1ccccc1Cl)C(C#N)=C(N)O2 (centres undefined)	1.9	0.045	83	1.5*	1.3	-8.9	-18
CCCCCCNc1c(C(=O)OCC)c(=O)[nH]c2ccccc12	-0.079	-0.37	97	5.4*	0.8	-28	-33
Cn1c(=O)n(CCc2ccccc2)c(=O)c2c1nc1n2CCN1c1ccccc1	.	-0.15	117	-0.2	.	.	.
COC(=O)c1ccccc1NC(=O)C12CCC(C)(C(=O)O1)C2(C)C (centres undefined)	0.032	0.0076	111	0.16	1.5	.	.
Cc1cn(C(=O)c2ccccc2)c(=S)n1-c1ccc(Br)cc1	-2.2	.	.	.	.	.	.
C=CCOC(=O)C1=C(C)NC(C)=C(C(=O)OCC=C)C1c1ccc(O)cc1	-0.47	0.3	93	0.3	1.6	.	.
Cc1ccc2c(C)nc(Nc3nc(CSc4nnnn4-c4ccccc4)cc(=O)[nH]3)nc2c1	.	-0.6	62	8.6*	2.2*	-13	-19
C=CCNc1oc(/C=C/c2ccccc2)nc1C#N	-0.2	.	.	.	0.9	.	.
COc1ccc(C2C(C(C)=O)=C(C)N=c3s/c(=C\c4cc(C)n(C)c4C)c(=O)n32)c(OC)c1 (centres undefined)	-5*	-0.086	56	144*	1.1	458*	?
CCCCS(=O)(=O)Nc1ccc(Cc2ccncc2)cc1	0.2	0.047	.	3.2*	1	?	-39
O=C(CN1CCCCCC1)N1c2ccccc2C=Cc2ccccc21	0.34	.	.	.	1.7	.	.
CC1CCCC(C)N1C(=O)CSc1nc(N)c(-c2ccccc2)c(=O)[nH]1 (centres undefined)	-0.55	.	.	.	1.1	.	.
COc1cccc(N2CCN(c3c4c(nc5ncnn35)CCC4)CC2)c1	.	0.16	110	6.7*	1.1	-1.9	-45
CCOC(=O)c1cc2c(=O)n3ccccc3nc2n(C(C)C)c1=NC(=O)c1ccncc1	1.6	0.093	102	2.5*	1.2	?	-41
Cc1ccc(CC(=O)Nc2ccccc2N2CCOCC2)cc1C	-0.37	.	.	.	1.4	.	.
CCC(=O)Nc1nn(C)c2nc3c(C)cccc3cc12	-3.1	1.1	98	0.64	.	.	.
Cc1nc2c3cc(Cl)ccc3n(CCN3CCCCC3)c2s1	-0.91	.	.	.	1.7	.	.
Cc1nc2nc(-c3ccco3)[nH]n2c(=O)c1C	0.059	.	.	.	1	.	.
COc1ccc(NC(=O)C2Cc3ccccc3CN2C(=O)c2ccccc2)cn1 (centres undefined)	-0.37	-0.62	112	16*	1	?	?
O=C(c1ccco1)N1CCN(CC2CC3C=CC2C3)CC1 (centres undefined)	-0.06	-2.4*	94	6.2*	0.9	?	-57
CCc1cc(C(=O)NNC(=S)Nc2cccc(C)c2)cs1	-2.2	.	.	.	.	.	.
COc1cccc2cc(-c3nc(-c4cccs4)cs3)c(=O)oc12	1.2	0.58	76	14*	0.9	?	?
SMILES	Cav32 inh	M1 antagonist	HER2 expr 66K	M1 agonist	PLAP act	M1 agonist conf	M4 agonist ctr
COC(=O)c1cccc(S(=O)(=O)N2CCC(NC(=O)NC34CC5CC(CC(C5)C3)C4)CC2)c1	.	-1.7	99	3.8*	1.1	?	-58
C=CCN(CC=C)S(=O)(=O)c1ccc2nc(NC(=O)C(C)C)sc2c1	-3.3	-2.4*	65	8.5*	0.9	?	-29
COc1cc2[nH]c(=O)n(CCCCCC(=O)N3CCN(c4ccccn4)CC3)c(=O)c2cc1OC	0.43	0.38	133	7.2*	1.8	-10	-42
Cc1oc2nc(SCCCC(=O)NCCCO)nc(N)c2c1C	1.8	0.73	85	4.6*	0.9	?	?
CCN1CCN(C(c2cccs2)C(C)NC(=O)CC(C)C)CC1 (centres undefined)	1	1.1	100	-2.7*	1.1	?	-87
COc1ccc(-n2c(COc3ccc4ccccc4c3)nnc2SCC(=O)NCc2ccco2)cc1	-6.4*	.	.	.	2*	.	.
O=C(/C=C/c1ccco1)NCC1CCCO1 (centres undefined)	.	.	.	.	1.2	.	.
COc1ccc(-c2cc(CCCC(=O)NCCc3ccc(OC)cc3OC)no2)cc1	-0.59	-0.083	81	-0.35	1.1	.	.
CCC(=O)NC(C)C(c1cccs1)N1CCN(Cc2ccccc2)CC1 (centres undefined)	0.36	.	.	.	1	.	.
CC(C)c1ccc(NC2(C#N)C(=O)Nc3ccccc32)cc1 (centres undefined)	.	.	.	.	1.1	.	.
CC(=O)c1ccc(OCCCC(=O)OCC(=O)N2CCN(c3ccccc3)CC2)cc1	0.26	-0.73	94	9.3*	1.2	-0.8	-75
C=CCNc1ncnc2c1[nH]c1ccc(C)cc12	1.1	-0.47	88	4.2*	0.9	18	-22
COc1ccc(N2C(=O)CC(Sc3nc(C)c4c(n3)CCCC4)C2=O)cc1 (centres undefined)	0.78	0.24	88	2.2*	1.2	-6	-13
Cc1onc(-c2c(Cl)cccc2Cl)c1C(=O)NCCc1ccc(S(N)(=O)=O)cc1	0.0096	.	.	.	1.6	.	.
CCOC(=O)C(CC)n1cnc2c(nnn2-c2ccc(C)cc2)c1=O (centres undefined)	-0.61	0.53	85	6.4*	1	-22	-71*
O=C(Nc1ccc(Cl)cc1)N1CCCN(Cc2ccccc2F)C1	-0.78	.	.	.	0.8	.	.
COCCCNC(=O)CCCn1c(=O)[nH]c2ccccc2c1=O	0.75	0.23	117	2*	1	-20	-47
Cc1ccc2c(c1)-c1c(cnn1CC(=O)N1CCCN(Cc3ccccc3F)C1)CO2	-1.4	0.05	85	3.4*	1.3	?	-36
Cc1cccc2cc(CN(CC3CCCO3)S(=O)(=O)c3ccccc3)c3nnnn3c12 (centres undefined)	.	0.023	101	-0.15	0.9	.	.
C=CCCCCCCCCC(=O)NNC1=CC(=O)CC(C)(C)C1	-1.1	.	.	.	1.2	.	.
CCC(=O)N1CCN(C(=O)CC)C1c1ccccc1	0.56	1.2	94	0.5	1.2	.	.

Screening data deposited in PubChem BioAssay by several laboratories.
